The record followed here is PubChem BioAssay (NCATS).

Structures are written as SMILES. Records with an inconclusive call do not appear. A number with no mark means an inactive call. Calls come from the whole dose curve; as a rule, active = well fitted inhibition curve with a large enough effect; inconclusive = small, poorly fitted or top-dose-only effect; inactive = flat fitted curve, though single readings scatter.
% is set by controls: 0 for no effect and ±100 for the full control effect.

Sequence of Calcium and integrin-binding protein 1 (Homo sapiens) (Q99828 whole entry, looked up): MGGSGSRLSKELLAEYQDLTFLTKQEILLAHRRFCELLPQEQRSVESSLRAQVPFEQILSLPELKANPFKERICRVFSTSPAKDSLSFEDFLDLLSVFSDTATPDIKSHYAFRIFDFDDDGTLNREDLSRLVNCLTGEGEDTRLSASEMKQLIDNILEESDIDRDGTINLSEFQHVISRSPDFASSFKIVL

This experiment has as its target Calcium and integrin-binding protein 1 (Homo sapiens) (UniProt Q99828). Nature of the experiment: Primary qHTS for Identification of Calcium Integrin Binding Protein 1 (CIB1) Competitor (AID 1508620).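 Note: GST tagged CIB1 binding a fluorescein labelled alphaIIb integrin peptide tracer; top concentration of the series differs between compounds.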 The following applies: CIB1-GST / FITC-alphaIIb peptide fluorescence polarization; series mostly up to 57.7 µM; activity change, negative = inhibition: at the top concentration. In a few lines:
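CIB1-GST (1 uM final) and compound incubated 15 min at room temperature before adding FITC-alphaIIb peptide tracer (100 nM final). Competition for binding read by fluorescence polarization (ex 480, em 540) after another 15 min at room temperature.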
For orientation: In qHTS, concentration-response curves come from the screen itself.
With `OC[C@H]1O[C@@H](Oc2cc(O)cc(-c3cc4ccc(O)cc4o3)c2)[C@H](O)[C@@H](O)[C@@H]1O`, the “activity change, negative = inhibition” value is -9.62%.
On to `CC1(C)C(O)CCC2(C)C1C(O)C=C1COC(=O)C12O` (stereo not drawn), for which the “activity change, negative = inhibition” value is 3.73% [at 114 µM].
As for `C[C@@H]1C/C=C/C=C\C=C\C=C\[C@H](O[C@@H]2O[C@H](C)[C@@H](O)[C@H](N)[C@@H]2O)C[C@@H]2O[C@](O)(C[C@@H](O)C[C@H]3O[C@@H]3/C=C/C(=O)O1)C[C@H](O)[C@H]2C(=O)O`, the “activity change, negative = inhibition” value was 1.59% [at 30.2 µM].
With `CC1=C2C3OC(=O)C(C)C3(O)CCC2(C)CCC1=O` (stereo not drawn), the “activity change, negative = inhibition” value was -2.64% [at 114 µM].
Consider `C=CC(C)(C)C1(CC2NC(=O)C3CCCN3C2=O)C(=O)Nc2cc3c(cc21)C=CC(C)(C)O3` (stereo not drawn), for which the “activity change, negative = inhibition” value is 1.05%.
Turning to `O=C(/C=C/c1ccc(O)cc1)O[C@H]1[C@@H]2C=CO[C@@H](O[C@@H]3O[C@H](CO)[C@@H](O)[C@H](O)[C@H]3O)[C@@H]2[C@@]2(CO)O[C@@H]12`, the “activity change, negative = inhibition” value was 0.028%.
Regarding `C/C=C1/[C@H](O[C@@H]2O[C@H](CO)[C@@H](O)[C@H](O)[C@H]2O)OC=C(C(=O)OC)[C@H]1CC(=O)O[C@@H]1O[C@H](CO)[C@@H](O)[C@H](O)[C@H]1O`, the “activity change, negative = inhibition” value is 4.09% [at 30.2 µM].
Take `Cc1cn2c(N)c(Cl)cc(C(=O)NCC3CCN(CC(C)C)CC3)c2n1`: the “activity change, negative = inhibition” value was -1.12% [at 114 µM].
On to `C=C1[C@@H]2CC[C@@]3(C)[C@H](c4ccoc4)OC(=O)C[C@]13O[C@H]1CC(=O)C(C)(C)[C@H](CC(=O)OC)[C@]12C`, for which the “activity change, negative = inhibition” value was 0.208%.
To `CCOC(=O)[C@H]1O[C@@H]1C(=O)N[C@@H](CC(C)C)C(=O)NCCC(C)C` belongs -4.82% [at 114 µM]; to `CC(NCc1ccc(OCc2cccc(F)c2)cc1)C(N)=O` (stereo not drawn), 6.6% [at 114 µM]; to `C[C@@H]1O[C@@H](O[C@H]2[C@H](O[C@H]3CC[C@@]4(C)C(CC[C@]5(C)C4CC=C4C6CC(C)(C)CC[C@]6(C(=O)O[C@@H]6O[C@H](CO[C@@H]7O[C@H](CO)[C@@H](O[C@@H]8O[C@@H](C)[C@H](O)[C@@H](O)[C@H]8O)[C@H](O)[C@H]7O)[C@@H](O)[C@H](O)[C@H]6O)CC[C@]45C)[C@]3(C)CO)OC[C@H](O)[C@@H]2O)[C@H](O)[C@H](O)[C@H]1O` (stereo partly drawn), 2.74% [at 12.4 µM].
For the compound `CC(=O)O[C@@H]1[C@H](O[C@@H]2O[C@H](CO)[C@@H](O)[C@H](O)[C@H]2O)[C@@H](O[C@@H]2O[C@@H](C)[C@H](O)[C@@H](O[C@@H]3O[C@H](CO)[C@@H](O)[C@H](O)[C@H]3O)[C@H]2O)[C@H](OC(=O)C23CCC4(C)C(=CCC5C6(C)CC(O)C(O[C@@H]7O[C@H](C(=O)O)[C@@H](O)[C@H](O)[C@H]7O)C(C)(C(=O)O)C6CCC54C)C2CC(C)(C)CC3O)O[C@@H]1C` (stereo partly drawn), the activity change, negative = inhibition is 4.49% [at 12.4 µM].
